Data from PubChem BioAssay (NCI).
About 83,000 compounds went through this panel and 20% of them were active in at least one assay; those are over-represented in the sample as a whole.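 How to read the values: 0–100, growth inhibition (40 = 60% inhibited); 0, no net growth; -100 to 0, cell death (-40 = 40% of starting cells died; -100 = all dead).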 Unmarked numbers belong to inactive results. The source made the active and inactive calls. Rule for the calls: active = growth percent below 10; inactive = the rest.

Experiments:
Experiment in all cases: NCI-60 one-dose screen, 48 h (100 = growth as untreated, 0 = no growth, -100 = all killed)
[1] = tested on: SR leukemia; settings: 10 µM unless noted
[2] = tested on: OVCAR-8 ovarian; settings: 10 µM unless noted
[3] = tested on: OVCAR-5 ovarian; settings: 10 µM unless noted
[4] = tested on: OVCAR-4 ovarian; settings: 10 µM unless noted
[5] = tested on: SK-OV-3 ovarian; settings: 10 µM
[6] = tested on: IGROV1 ovarian; settings: 10 µM unless noted
[7] = tested on: OVCAR-3 ovarian; settings: 10 µM unless noted
[8] = tested on: HS 578T breast; settings: 10 µM unless noted
[9] = tested on: NCI/ADR-RES ovarian; settings: 10 µM unless noted
[10] = tested on: T-47D breast; settings: 10 µM
[11] = tested on: BT-549 breast; settings: 10 µM unless noted
[12] = tested on: MDA-MB-435 melanoma; settings: 10 µM unless noted
[13] = tested on: SW-620 colon; settings: 10 µM unless noted
[14] = tested on: MCF7 breast; settings: 10 µM unless noted
[15] = tested on: HCT-116 colon; settings: 10 µM unless noted
[16] = tested on: HCC-2998 colon; settings: 10 µM unless noted
[17] = tested on: KM12 colon; settings: 10 µM unless noted
[18] = tested on: RPMI-8226 leukemia; settings: 10 µM

| SMILES | growth [1] | growth [2] | growth [3] | growth [4] | growth [5] | growth [6] | growth [7] | growth [8] | growth [9] | growth [10] | growth [11] | growth [12] | growth [13] | growth [14] | growth [15] | growth [16] | growth [17] | growth [18] |
| --- | --- | --- | --- | --- | --- | --- | --- | --- | --- | --- | --- | --- | --- | --- | --- | --- | --- | --- |
| c1ccc2c(c1)oc1cc3c(cc12)nnc1cccn13 | 94.6% | 102% | 116% | 107% | 108% | 87.4% | 107% | 108% | 111% | 85.4% | 97.9% | 105% | 108% | 82.3% | 100% | 110% | 99.8% | – |
| Cc1cccc2c(=O)c3c(sc12)c(NCCNCCO)nc1ccccc13 | -44.1% (active) | 34% | 64.9% | – | – | 16.1% | 45.1% | 54.5% | 45.1% | 44.8% | 78.4% | 7.39% (active) | -67% (active) | -69% (active) | -70.6% (active) | -24.9% (active) | 5.93% (active) | -34.2% (active) |
| CC(=O)OC[C@]1(C)C=C2C(=O)[C@](C)(O)C3(CC3)C(C)=C2[C@H]1OC(C)=O | 62.8% | 75.9% | 91.3% | – | – | 91.1% | 94.9% | 96% | 75% | 73.6% | 72.6% | 95.4% | 88.2% | – | 62.3% | 81.8% | 78.4% | 84.1% |
| COC(=O)c1c2c(c(C)[n+]([O-])c1C)C(=O)C=C(NCc1cccc(OC)c1)C2=O | -8.2% (active) | -23.7% (active) | -90.3% (active) | – | – | -64% (active) | -51% (active) | -22.2% (active) | -25.6% (active) | -43.9% (active) | -95% (active) | -94.7% (active) | -41.2% (active) | -65.4% (active) | -60.1% (active) | -64.7% (active) | -21.1% (active) | -35.5% (active) |
| CN(C)C(=S)SCN1C(=O)c2ccc([N+](=O)[O-])cc2S1(=O)=O | 75.8% | 98.5% | – | 103% | 107% | 104% | 99.3% | 93% | 96.4% | 102% | 80.8% | 101% | 90.1% | 97.4% | 95.7% | 102% | 96.1% | 116% |
| CCCOC(=O)c1ccc2c(c1)[N+](=O)C(C(=O)c1ccccc1)=C(C(F)(F)F)[N+]2=O | -41.4% (active) | -86% (active) | -87.7% (active) | -73.1% (active) | -99.9% (active) | -74.4% (active) | -95.3% (active) | -52% (active) | -43.1% (active) | -83.2% (active) | -83.9% (active) | -89.5% (active) | -82.5% (active) | -69.7% (active) | -73% (active) | -87.6% (active) | -81.6% (active) | – |
| CCOc1ccc(/C=N\N2CCCCCC2)cc1OCC | 89.6% | 101% | 95% | – | 91.6% | – | 104% | 120% | – | 99.1% | 96.2% | 53.2% | 114% | – | 99.5% | – | 103% | 83.4% |
| COc1ccc(OC2=CC(=O)c3ccc(C)nc3C2=O)cc1 | 51.2% | 80.7% | 114% | – | – | 87.8% | 72.3% | 83.2% | – | 79.9% | 90.7% | – | 94.9% | 72.4% | 74.3% | 102% | 81.3% | 79.7% |
| O=C(N/N=C/c1ccc(F)cc1)c1[nH]c2ccc(I)cc2c1-c1ccccc1 | 114% | 45.5% | – | 37.2% | -1.53% (active) | 23.8% | 5.48% (active) | 51.8% | – | 48.4% | 20.1% | -24% (active) | 33.3% | 14.3% | 14.8% | – | 5.42% (active) | 22% |
| Cc1nc(NC(=O)COc2cccc(/C=C3\COc4ccccc4C3=O)c2)sc1C | -69.5% (active) | 7.04% (active) | – | 55.1% | 92.2% | – | -83.3% (active) | -33.7% (active) | – | 53.2% | -68.5% (active) | -44.5% (active) | -100% (active) | -58.7% (active) | -88.4% (active) | – | -92.4% (active) | -74.2% (active) |
| O=c1oc2ccccc2cc1-c1csc(N=Nc2c(O)[nH]c3ccc(Br)cc23)n1 | 114% | 102% | 97.6% | – | – | 99.8% | 108% | 93.3% | – | 107% | 102% | 98.8% | 103% | 94% | 98.1% | 102% | 103% | 109% |
| O=C(NCc1ccco1)C1CCN(S(=O)(=O)c2ccc(Cl)cc2)CC1 | 19.5% | 80.4% | 103% | – | 94.5% | – | -64.7% (active) | 68.9% | 66.6% | 78% | 84.4% | -9% (active) | 38.5% | 64.7% | 70.4% | 80.3% | 37.6% | -24.6% (active) |
| O=c1oc2ccccc2cc1-c1csc(N=Nc2c(O)[nH]c3ccc(Cl)cc23)n1 | 102% | 96.3% | 96.2% | – | – | 107% | 107% | 105% | 105% | 98.8% | 99% | 98.9% | 103% | – | 107% | 104% | 108% | 105% |
| Oc1ccc(Cl)cc1CNc1nc2ccccc2[nH]1 | -31.7% (active) | 42.8% | 98.9% | – | 87.1% | – | -73.8% (active) | 89% | 38.6% | 96% | 58.4% | -67.3% (active) | -48.6% (active) | 18% | 12.3% | 59.3% | 13.2% | -21.2% (active) |
| O=C(N/N=C(\CS(=O)(=O)c1ccccc1)c1cc2ccccc2oc1=O)c1ccccc1 | 101% | 100% | 101% | – | – | 109% | 111% | 106% | – | 101% | 104% | 103% | 105% | 102% | 112% | 106% | 108% | 112% |
| CN1CCN(c2ccc3nc(-c4ccc5nc(-c6ccc(C(F)(F)F)cc6)[nH]c5c4)[nH]c3c2)CC1 | -18.5% (active) | 65.5% | 110% | – | – | 71.2% | -17.3% (active) | 26.4% | 102% | 57.9% | 84.6% | 49.8% | 1.32% (active) | 4.4% (active) | 21.1% | 87.2% | 49.7% | -9.04% (active) |
| COc1cccc(Nc2nc(NCCO)c3ccccc3n2)c1 | 47.1% | 81.9% | 101% | – | 102% | – | 61.5% | 62.4% | 63.9% | 75.2% | 72.9% | 72.3% | 64.5% | 76.8% | 72.1% | 87.5% | 51.2% | 13.7% |
| O=C(COc1cccc(/C=C2\COc3ccccc3C2=O)c1)c1ccccc1 | -62.4% (active) | 19.1% | – | 79.2% | 98.7% | – | 80.3% | -28.2% (active) | – | 75.3% | 45.5% | – | -81.7% (active) | 7.63% (active) | 3.67% (active) | – | 31.6% | -51.1% (active) |
| COC(=O)c1c2c(c(C)[n+]([O-])c1C)C(=O)C=C(NCc1ccc(F)c(Cl)c1)C2=O | -1.19% (active) | -21.2% (active) | -91.8% (active) | – | – | -55.2% (active) | -41.4% (active) | -24.2% (active) | -18.6% (active) | -41.9% (active) | -96.9% (active) | -96.9% (active) | -29.6% (active) | -61.9% (active) | -48.6% (active) | -59.3% (active) | -16.5% (active) | -32.7% (active) |
